NadD block = blocks S. aureus nicotinate mononucleotide adenylyltransferase; purified NadD enzyme, colorimetric absorbance read-out; inhibition, % at 20 µM; actives 0.78% (n = 360,000); in the data active = inhibition above about 26%
DAGLB inh = diacylglycerol lipase beta (human) inhibition; inhibition, % at 5.17 µM; Q8NCG7; actives 0.059% (n = 340,000); HEK293T DAGLB membrane lysate, EnzChek fluorogenic substrate; AID 504411; in the data active = inhibition above about 34%;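 also: 0% = enzyme with vehicle and 100% = wells lacking enzyme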
Target sequence (Q8NCG7 whole entry, looked up): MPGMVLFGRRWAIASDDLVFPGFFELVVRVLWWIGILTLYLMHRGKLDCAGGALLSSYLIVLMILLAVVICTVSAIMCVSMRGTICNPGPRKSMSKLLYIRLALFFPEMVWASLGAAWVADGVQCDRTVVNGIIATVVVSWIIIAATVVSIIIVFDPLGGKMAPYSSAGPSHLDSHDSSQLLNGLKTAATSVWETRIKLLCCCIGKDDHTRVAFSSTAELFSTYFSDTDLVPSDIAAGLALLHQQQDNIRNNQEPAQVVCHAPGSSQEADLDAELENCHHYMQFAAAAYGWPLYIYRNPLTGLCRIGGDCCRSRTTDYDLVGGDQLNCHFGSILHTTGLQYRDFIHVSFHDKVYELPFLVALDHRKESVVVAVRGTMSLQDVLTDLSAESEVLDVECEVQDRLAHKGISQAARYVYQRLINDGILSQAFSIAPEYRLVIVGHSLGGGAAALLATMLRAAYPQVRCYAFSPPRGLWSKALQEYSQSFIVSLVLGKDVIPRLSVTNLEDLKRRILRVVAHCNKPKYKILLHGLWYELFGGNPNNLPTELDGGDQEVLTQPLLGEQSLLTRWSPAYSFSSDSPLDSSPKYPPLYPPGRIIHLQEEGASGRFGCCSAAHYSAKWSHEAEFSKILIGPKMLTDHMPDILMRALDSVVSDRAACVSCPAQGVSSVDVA
DSG3 Ab inh = human desmoglein-3 autoantibody binding inhibition; P32926; DSG3-coupled beads, scFv-anti-DSG3-GFP binding, flow cytometry; active compounds read low; binding (percent of control), % at 10 µM; actives 0.48% (n = 310,000); AID 588358;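 active = binding more than 3 SD below its plate's average and above zero; inconclusive = below that plate limit but binding exactly zero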;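 also: hits lower antibody fragment binding to DSG3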
bovine MsrA act = activators of bovine methionine sulfoxide reductase A; activation, % at 10.6 µM; actives 0.3% (n = 360,000); purified bovine MsrA, absorbance read-out; in the data active = activation above about 7.5%;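 also: 0% = vehicle and 100% = reference activator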
MsrA inh = inhibits bovine methionine sulfoxide reductase A; AID 651718; actives 0.75% (n = 360,000); purified bovine MsrA, absorbance read-out; inhibition, % at 15.5 µM; in the data active = inhibition above about 4.5%;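 also: 0% = vehicle wells with enzyme and 100% = reference inhibitor wells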
rCAG binder = r(CAG) repeat RNA binding | TO-PRO-1 dye displacement fluorescence | inhibition, % at 3 µM | actives 1.3% (n = 370,000);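 active = inhibition above the plate cutoff, the mean of all test compounds on that plate plus 3 SD, cut at about 35% in these data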;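 also: 0% = DMSO alone and 100% = 100 µM mitoxantrone as full dye displacement; higher means more dye released from RNA so lower well fluorescence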
NadD inh conf = confirmation of Staphylococcus aureus NadD inhibitors; purified S. aureus NadD, colorimetric enzyme assay; actives 13% (n = 2,000); inhibition, % at 20 µM; shares compounds with NadD block; in the data active = inhibition mostly above about 42%, no sharp cut-off; inactive = mostly below about 42%
Active calls of the source: *; ? = inconclusive; · = no result given. The list is not random: actives were taken first. Their share in the collection is about 3.2%.

SMILES | NadD block | DAGLB inh | DSG3 Ab inh | bovine MsrA act | MsrA inh | rCAG binder | NadD inh conf
CNC(=O)NC(=O)C(C)OC(=O)c1c2c(nc3ccccc13)/C(=C/c1cccs1)CC2 (stereo not drawn) | 33* | 2 | 106 | -3 | -1 | 2 | 20
COC(=O)[C@]12C[C@H](CC(=O)N3CCN(C(=O)C4CC4)CC3)C(=O)N(CCc3ccc(OC)c(OC)c3)C1=C[C@H](COCc1ccccc1)O[C@@H]2C | · | · | · | · | · | 0 | ·
O=C(NCc1ccc(/C=N\NC(=O)C(=O)Nc2ccccc2Br)o1)C(=O)Nc1ccccc1 | 36* | 3 | 101 | -1 | 0 | 5 | 8
C[C@@H]1CN([C@H](C)CO)S(=O)(=O)c2ccc(Br)cc2O[C@@H]1CN(C)Cc1ccc(C(=O)O)cc1 | 0 | 2 | · | -1 | -1 | 14 | ·
O=C(Nc1ccc(N2CCCC2)cc1)C(c1ccccc1)c1ccccc1 | 37* | 14 | 94 | -2 | 1 | 11 | -7
Nc1cc(N)cc(C(=O)OCC(=O)Nc2cc(S(=O)(=O)N3CCCCC3)ccc2Cl)c1 | 31* | 2 | · | -6 | 0 | 17 | 18
O=C(Nc1cc(C(F)(F)F)ccc1F)C1Cc2c(-c3ccccc3Oc3ccccc3)ccnc2O1 (stereo not drawn) | 5 | · | · | -8 | 0 | 4 | ·
Cc1ccccc1N1CCN(S(=O)(=O)c2nnc(NC(=O)CC(C)C)s2)CC1 | 4 | 1 | 95 | 1 | 1 | 3 | ·
CC1CCCCC1N(C(=O)c1cc(C2CC2)on1)C1CCCCCC1 (stereo not drawn) | · | · | · | · | · | 0 | ·
Cc1cc(-c2cc(N)n(-c3ccccc3)n2)c(C)n1C1CCCC1 | 32* | 5 | 89 | -1 | 1 | 11 | 12
CCOC(=O)Cn1cc(CN2C(C(=O)OC)CN(CCO)CCS2(=O)=O)nn1 (stereo not drawn) | · | · | · | · | · | -1 | ·
COc1ccc(-c2nn(-c3ccccc3)cc2C(=O)N/N=C/c2ccc([N+](=O)[O-])o2)cc1 | 31* | 2 | 92 | -3 | 0 | 2 | 7
COC(=O)C1=C(C)N=C2SC(C)C(=O)N2C1/C=C/c1ccccc1OC (stereo not drawn) | 29* | 1 | 91 | -1 | 0 | 16 | 44
CC(=O)c1cccc(NC(=O)C2C3C=CC(C3=C(c3ccccc3)c3ccccc3)C2C(=O)O)c1 (stereo not drawn) | 37* | 2 | 106 | -2 | 1 | 5 | 50*
CCc1ccc2c(c1)NC(=O)C2(C)Cc1ccccc1C#N (stereo not drawn) | 1 | · | · | -2 | 0 | 1 | ·
O=C(Nc1nc(-c2ccco2)c(-c2ccco2)s1)c1ccc(F)cc1F | 41* | 4 | 95 | -6 | 0 | 29 | 13
Cc1cc(C(=O)N/N=C/c2cc(Br)cc(Br)c2OC(=O)c2cccc(F)c2)n[nH]1 | 32* | 2 | 75 | -2 | 1 | 12 | 13
O=C1NN(c2ccccc2)C(=O)/C1=C/c1ccc(-c2ccc(Cl)c(C(=O)O)c2)o1 | -1 | 3 | 113 | -5 | -1 | 11 | ·
CCN(CC)S(=O)(=O)c1ccc(C(=O)NNc2nc(-c3ccccc3)c3cc(Br)ccc3n2)cc1 | 35* | -10 | 97 | 1 | 0 | 13 | 20
O=C1C2C3C=CC(C4CC34)C2C(=O)N1/N=C/c1ccc(-c2ccc(Cl)cc2[N+](=O)[O-])o1 (stereo not drawn) | 9 | -2 | ? | -6 | 2 | 9 | ·
COc1ccc(S[C@]2(C(=O)NC(C)C)CC(=O)N[C@@H]2c2ccc(OC)cc2)cc1 | · | · | · | · | · | 0 | ·
COc1ccc(Cl)cc1C(=O)NNC(=S)NC(=O)c1cc(-c2ccc(Cl)cc2)nc2ccccc12 | 72* | -1 | 92 | -2 | 0 | 8 | 18
Fc1cc(F)c(F)c(SCCc2ccncc2)c1F | 25* | -1 | · | -4 | 0 | -2 | 10
COC(=O)CCC(=O)Nc1ccc(S(=O)(=O)Nc2cc(OC)nc(OC)n2)cc1 | 0 | -4 | 87 | -1 | 2 | 0 | ·
O=C(COC(=O)c1ccc(O)cc1)Nc1cc(S(=O)(=O)N2CCCCCC2)ccc1Cl | -13 | -5 | 104 | 0 | -1 | 11 | ·
SMILES | NadD block | DAGLB inh | DSG3 Ab inh | bovine MsrA act | MsrA inh | rCAG binder | NadD inh conf
Cn1c(-c2ccc(C=O)s2)nc2c3ccccc3c3ccccc3c21 | 50* | -2 | 96 | 1 | -1 | 14 | 11
CC(C)c1ccc(NC(=O)Nc2cc3sccc3n2C)cc1 | 42* | 3 | 95 | -3 | 0 | 19 | 27
Cc1cc(C(=O)CSc2nc3ccc(Cl)cc3[nH]2)c(C)n1C | 34* | 3 | 94 | -4 | 0 | 17 | 41
Cc1cccc(-n2ncc3c(Nc4ccc(F)cc4)ncnc32)c1 | -6 | -13 | 100 | 0 | 0 | 4 | ·
O=C(C[C@@H]1CC[C@@H]2[C@H](COC[C@H](O)CN2CCC(F)(F)F)O1)NCc1ccc2c(c1)OCO2 | · | · | · | · | 0 | 0 | ·
O=C1C(Cc2ccccc2)Nc2ncnc(N3CCN(c4ccccc4)CC3)c2N1Cc1ccc(Br)cc1 (stereo not drawn) | 42* | -6 | 97 | -10 | 0 | 32 | 11
Cc1cc(C)c2nc(NC(=O)c3cccc(S(=O)(=O)N4CCc5ccccc54)c3)sc2c1 | 44* | -4 | 97 | -3 | -1 | 5 | 0
C=CCn1c(=O)/c(=C\c2ccccn2)s/c1=C(/C#N)C(=O)NCC1CCCO1 (stereo not drawn) | -1 | -3 | 121 | -3 | 0 | 0 | ·
C=CCN1C(=O)[C@@H](CC(=O)NCc2ccccc2)[C@]2(C(=O)OCC)CCCCC/C=C/12 | · | · | · | · | · | 5 | ·
CCCN(CC1CC1)c1nc(C)nc2c1nnn2Cc1ccccc1 | · | · | · | · | · | 0 | ·
Cc1ccc(CN2C(=O)C(Cc3ccccc3)Nc3ncnc(N4CCN(c5ccccc5)CC4)c32)cc1 (stereo not drawn) | 28* | -3 | 98 | -1 | 2 | 12 | 10
CCc1nnc(NS(=O)(=O)c2ccc(NC(=S)NC(=O)c3cccnc3)cc2)s1 | 3 | 5 | 107 | -2 | 1 | 18 | ·
COc1ccc(C2=Nc3ccccc3NC(=O)C2N(Cc2ccccc2)C(=O)C2=NNC(=O)CC2)cc1 (stereo not drawn) | 0 | · | · | -6 | 2 | 11 | ·
Cc1cc(C)n(-c2cc(N3CCN(S(=O)(=O)c4ccc5ccccc5c4)CC3)ccc2[N+](=O)[O-])n1 | 50* | -5 | 102 | -2 | 1 | 7 | 41
O=C1c2ccc(-c3ccc(F)cc3OCc3ccccc3)cc2S(=O)(=O)c2cccc(C(=O)N3CCN(c4ncc(Cl)cc4Cl)CC3)c21 | 61* | -5 | 85 | -11 | 0 | 16 | 21
COC(=O)[C@]12C[C@H](CC(=O)NCCCCc3ccccc3)C(=O)N(Cc3cccc4ccccc34)C1=C[C@H](COCc1ccccc1)O[C@@H]2C | · | · | · | · | · | 14 | ·

Source: PubChem (several laboratories)
